The record followed here is PubChem BioAssay (Tox21).

The nature of assay [1]: qHTS assay to test for compound auto fluorescence at 535 nm (green) in HEK293 cells (AID 720680). A general note: qHTS replaces the single test concentration by a dilution series.
Assay [2] in a line: qHTS assay to test for compound auto fluorescence at 460 nm (blue) in HEK293 cell free culture (AID 720681). In short, it runs like this: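 Compounds were added to cell-free DMEM with 10% FBS and fluorescence read directly. The blue channel used 405 nm excitation and 460 nm emission, with triamterene as the reference fluorophore.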
The nature of assay [3]: qHTS assay to test for compound auto fluorescence at 535 nm (green) in HEK293 cell free culture (AID 720682). The method, boiled down:
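Fluorescein serves as the green reference fluorophore; each compound's intrinsic emission at 535 nm (excitation 485 nm) is reported as an equivalent amount of that dye, measured in serum-containing DMEM without cells.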

Assay [4] can be described thus: qHTS assay to test for compound auto fluorescence at 590 nm (red) in HEK293 cell free culture (AID 720683). In short, it runs like this: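 Cell-free wells of DMEM with 10% FBS received compound, and intrinsic fluorescence was read at excitation/emission 540/590 nm. Values expressed as equivalence to Rose Bengal sodium.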
Assay [5] in a line: qHTS assay to test for compound auto fluorescence at 590 nm (red) in HepG2 cell free culture (AID 720684). The method, boiled down:
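Auto fluorescence equivalency versus Rose Bengal sodium, red channel Ex/Em 540/590 nm; compounds in cell-free MEM/10% FBS; DMSO vehicle control.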

Assay [6] is described as follows: qHTS assay to test for compound auto fluorescence at 460 nm (blue) in HepG2 cell free culture (AID 720685). The method, boiled down: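 Cell-free plates of MEM plus 10% FBS received 23 nL compound or DMSO vehicle; blue-channel (405/460 nm) intensity scored against triamterene as reference fluorophore.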
Assay [7] is described as follows: qHTS assay to test for compound auto fluorescence at 535 nm (green) in HepG2 cell free culture (AID 720686).
Assay [8] can be described thus: qHTS assay to test for compound auto fluorescence at 460 nm (blue) in HepG2 cells (AID 720687). The method, boiled down:
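HepG2 cells in MEM with 10% FBS, attached overnight at 37 C, were exposed to compound or DMSO for 1 hr at 37 C, 5% CO2. Blue fluorescence was read at 405/460 nm, with triamterene as reference fluorophore.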

For assay [9], the target named is Glucocorticoid receptor (Homo sapiens) (UniProt P04150). Description: qHTS assay to identify small molecule agonists of the glucocorticoid receptor (GR) signaling pathway (AID 720691; active means well fitted activation curve with a large enough effect in the signal ratio in the repeat runs, not every such curve was filed as active; the % refers to the signal ratio; further: potency means the concentration at half of the fitted maximal effect). The method, boiled down:
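HeLa GR-bla reporter line; cells pre-incubated 4 h, compound in DMSO 18 h at 37 C; LiveBLAzer B/G FRET substrate 2 h RT; fluorescence intensity read-out.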

For assay [10] the target is unchanged. The experiment in a line: qHTS assay to identify small molecule antagonists of the glucocorticoid receptor (GR) signaling pathway (AID 720692; active means well fitted inhibition curve with a large enough effect in the signal ratio in the repeat runs, not every such curve was filed as active; the % refers to the signal ratio). The method, boiled down: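 Read-out: beta-lactamase FRET substrate fluorescence, 2 h at room temperature, in HeLa cells stably carrying a GRE-driven bla reporter. Compounds were co-incubated with 5 nM dexamethasone agonist (final) for 18 h at 37 C.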

Structures are written as SMILES. Where “and” joins values, the source holds several entries; their conditions need not be identical. Identical values can stand only once. Records with an inconclusive call do not appear. Calls of active or inactive are those of the source. Unless noted, the call rests on the fitted dose curve; in most records, active means well fitted curve in the direction sought with a large enough effect in the repeat runs; inconclusive means weak or mixed curves; inactive means flat fitted curve, though single readings scatter.

Sequence of Glucocorticoid receptor (Homo sapiens) (P04150 whole entry, looked up): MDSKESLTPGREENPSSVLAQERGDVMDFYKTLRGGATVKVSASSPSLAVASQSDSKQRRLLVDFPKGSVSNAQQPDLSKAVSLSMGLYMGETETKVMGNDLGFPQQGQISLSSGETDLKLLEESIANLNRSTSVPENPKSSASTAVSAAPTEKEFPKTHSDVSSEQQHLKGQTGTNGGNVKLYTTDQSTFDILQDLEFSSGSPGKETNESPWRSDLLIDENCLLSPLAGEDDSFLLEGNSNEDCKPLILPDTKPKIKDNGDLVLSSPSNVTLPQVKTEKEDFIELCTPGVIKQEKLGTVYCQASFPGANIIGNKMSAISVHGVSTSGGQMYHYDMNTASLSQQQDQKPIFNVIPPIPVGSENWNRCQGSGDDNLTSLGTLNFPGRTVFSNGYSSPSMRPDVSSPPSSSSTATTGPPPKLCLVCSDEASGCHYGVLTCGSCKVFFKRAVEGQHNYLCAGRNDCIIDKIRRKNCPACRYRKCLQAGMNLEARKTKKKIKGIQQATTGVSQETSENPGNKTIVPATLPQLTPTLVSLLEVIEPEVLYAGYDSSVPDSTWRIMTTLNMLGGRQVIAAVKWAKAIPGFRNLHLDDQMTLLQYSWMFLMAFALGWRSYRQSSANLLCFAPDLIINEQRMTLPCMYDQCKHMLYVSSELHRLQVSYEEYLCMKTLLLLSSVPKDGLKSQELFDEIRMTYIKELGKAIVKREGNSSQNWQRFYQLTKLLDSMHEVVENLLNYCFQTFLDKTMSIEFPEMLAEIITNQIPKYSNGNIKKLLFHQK

As for `CCOC(=O)C(C)Oc1ccc(Oc2cnc3cc(Cl)ccc3n2)cc1` (stereo not given), the Potency entry in assay [1], in assay [2], in [3], in assay [4], in [5] and in [6] was “inactive” throughout. In addition, the Potency result in assay [7], in [8] and in assay [9] was “inactive” throughout.
For the molecule `C=C[C@@]1(C)CC(=O)[C@]2(O)[C@@]3(C)[C@@H](O)CCC(C)(C)[C@@H]3[C@H](O)[C@H](OC(C)=O)[C@@]2(C)O1`, the Potency result in assay [1], in assay [2], in assay [3], in assay [4], in assay [5] and in assay [6] was “inactive” each time. For the same molecule, the Potency result in assay [7], in assay [8] and in assay [9] was “inactive” in each case.
In the case of `Cc1ccc(C(C)(C)C)cc1`, the Potency entry in [1], in assay [2], in assay [3], in assay [4], in [5] and in [6] was “inactive” throughout. For the same molecule, the Potency entry in [7] and in assay [8] was “inactive” each time.
As for `CCCCCCCC/C=C\CCCCCCCC(=O)O`, the Potency result in assay [1], in [2], in assay [3], in assay [4], in [5] and in assay [6] was “inactive” each time. Besides, the Potency entry in assay [7], in [8] and in assay [9] was “inactive” in each case.
For the molecule `CC(=O)O[C@]1(C(C)=O)CC[C@H]2[C@@H]3C=C(Cl)C4=CC(=O)CC[C@]4(C)[C@H]3CC[C@@]21C`, the Potency entry in [1], in [2], in assay [3], in assay [4], in [5] and in [6] was “inactive” in each case. Moreover, the Potency entry in [7] and in assay [8] was “inactive” throughout.
As for `Nc1ccc(O)c(N)c1`, the Potency result in assay [1], in assay [2], in assay [3], in [4], in assay [5] and in assay [6] was “inactive” each time. The Potency entry in assay [7], in assay [8] and in assay [9] was “inactive” in each case.
Take `C1CN(SSN2CCOCC2)CCO1`: the Potency entry in assay [1], in assay [2], in [3], in assay [4], in assay [5] and in [6] was “inactive” throughout. For the same molecule, the Potency result in assay [7], in [8] and in [9] was “inactive” each time.
On to `NCCN`, for which the Potency entry in [1], in assay [2], in [3], in assay [4], in assay [5] and in [6] was “inactive” throughout. Besides, the Potency result in assay [7] and in [8] was “inactive” in each case.
With `CC(=O)[C@H]1CC[C@H]2[C@@H]3CC=C4C[C@@H](O)CC[C@]4(C)[C@H]3CC[C@]12C`, the Potency result in [1], in [2], in assay [3], in [4], in assay [5] and in assay [6] was “inactive” in each case. For the same molecule, the Potency entry in [7] and in [8] was “inactive” in each case.
As for `CNC[C@H](O)c1ccc(O)c(O)c1`, the Potency entry in assay [1], in assay [2], in [3], in assay [4], in [5] and in assay [6] was “inactive” throughout. The Potency entry in assay [7] and in assay [8] was “inactive” each time.
Turning to `C[N+](C)(C)CCO`, the Potency result in [1], in [2], in [3], in assay [4], in assay [5] and in [6] was “inactive” throughout. For the same molecule, the Potency result in assay [7] and in [8] was “inactive” each time.
With `C1COCCN1`, the Potency result in [1], in assay [2], in assay [3], in assay [4], in assay [5] and in assay [6] was “inactive” each time. For the same molecule, the Potency result in [7] and in assay [8] was “inactive” in each case.
Regarding `c1ccc2c(c1)ccc1ncccc12`, the Potency entry in assay [1], in assay [2], in assay [3], in assay [4], in [5] and in assay [6] was “inactive” throughout. Further, the Potency result in assay [7], in assay [8], in assay [9] and in assay [10] was “inactive” throughout.
On to `CC(C)[C@@H]1CC[C@@H](C)CC1=O`, for which the Potency entry in assay [1], in assay [2], in [3], in assay [4], in [5] and in assay [6] was “inactive” each time. Also, the Potency entry in [7] and in [8] was “inactive” throughout.
For `CC1=CC(C)(C)Nc2ccccc21`, the Potency entry in [1], in assay [2], in [3], in [4], in assay [5] and in assay [6] was “inactive” each time. The Potency result in [7] and in assay [8] was “inactive” throughout.
In the case of `Cc1ccc(C(C)(C)C)c(O)c1`, the Potency entry in assay [1], in [2], in assay [3], in [4], in assay [5] and in assay [6] was “inactive” each time. The Potency entry in [7] and in [8] was “inactive” each time.
With `CCCCCCCCCCCCO`, the Potency entry in assay [1], in [2], in assay [3], in assay [4], in assay [5] and in assay [6] was “inactive” in each case. In addition, the Potency result in assay [7] and in assay [8] was “inactive” in each case.
Turning to `CCC(=O)O[C@H]1[C@H](O[C@@H]2[C@@H](C)[C@H](O[C@H]3C[C@@](C)(OC)[C@@H](O)[C@H](C)O3)[C@@H](C)C(=O)O[C@H](CC)[C@@](C)(O)[C@H](O)[C@@H](C)C(=O)[C@H](C)C[C@@]2(C)O)O[C@H](C)C[C@@H]1N(C)C`, the Potency result in [1], in assay [2], in assay [3], in assay [4], in assay [5] and in assay [6] was “inactive” throughout. Besides, the Potency result in assay [7], in [8] and in assay [9] was “inactive” throughout.
As to `CCCCCC=O`, the Potency entry in assay [1], in [2], in [3], in assay [4], in assay [5] and in assay [6] was “inactive” each time. In addition, the Potency result in [7] and in assay [8] was “inactive” in each case.
For the molecule `O=C(O)c1ccc(O)cc1`, the Potency entry in assay [1], in [2], in [3], in [4], in assay [5] and in [6] was “inactive” in each case. In addition, the Potency result in [7], in [8], in assay [9] and in [10] was “inactive” throughout.
Consider `CC(=O)OC(C)C`, for which the Potency entry in [1], in assay [2], in [3], in assay [4], in assay [5] and in assay [6] was “inactive” in each case. Besides, the Potency result in assay [7], in assay [8], in assay [9] and in [10] was “inactive” each time.
Regarding `OCCNCCO`, the Potency entry in assay [1], in assay [2], in assay [3], in assay [4], in assay [5] and in [6] was “inactive” each time. In addition, the Potency result in [7], in assay [8], in assay [9] and in assay [10] was “inactive” in each case.
On to `C=CN1CCCC1=O`, for which the Potency entry in [1], in assay [2], in [3], in assay [4], in [5] and in assay [6] was “inactive” each time. The Potency entry in assay [7] and in [8] was “inactive” throughout.
For `NCCOCCO`, the Potency entry in assay [1], in assay [2], in assay [3], in assay [4], in assay [5] and in [6] was “inactive” each time. The Potency entry in [7], in assay [8], in assay [9] and in [10] was “inactive” throughout.
Regarding `Cc1ccc([N+](=O)[O-])c(C)c1`, the Potency result in assay [1], in assay [2], in assay [3], in assay [4], in assay [5] and in assay [6] was “inactive” throughout. The Potency result in assay [7], in assay [8], in assay [9] and in [10] was “inactive” throughout.
Turning to `C[C@]12C=CC(=O)C=C1CC[C@H]1[C@@H]3C[C@@H](O)[C@](O)(C(=O)CO)[C@@]3(C)C[C@H](O)[C@@]12F`, the Potency result in assay [1], in [2], in assay [3], in assay [4], in assay [5] and in assay [6] was “inactive” each time. Moreover, the Potency entry in [7] and in [8] was “inactive” each time. For the same molecule, the Potency in assay [9] is 301 nM (active) and 61.6 nM (active).
Take `CCCCCC1C(=O)CCC1CC(=O)OC` (stereo not given): the Potency entry in assay [1], in [2], in assay [3], in assay [4], in assay [5] and in [6] was “inactive” throughout. In addition, the Potency result in assay [7] and in [8] was “inactive” throughout.
